In PubChem BioAssay (Tox21):
Results filed as inconclusive are left out. Where a call stands in place of a potency, no number is given. Activity calls are given as the source filed them. The call rests on the fitted dose curve; in most records, active means well fitted cell-killing curve with a large enough effect in the repeat runs; inconclusive means weak or mixed curves, or effect the other way; inactive means no such curve, though single readings can be large or run the other way.

Experiment: qHTS assay for small molecule activators of the heat shock response signaling pathway - cell viability counter screen (AID 743209); further: nearly all actives have a fitted effect of over 50% in size
Details: HSE-bla HeLa viability, CellTiter-Glo luminescence, 5 h; series mostly up to 62.6 µM
How it was run: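 Quantitative HTS format, Tox21 10K library. HeLa cells carrying an HSE-driven beta-lactamase reporter were treated 5 h at 37 C, then assessed for viability by CellTiter-Glo luminescence.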

Row | Compound | Potency
1 | NCC1CCCC(CN)C1 (stereo unspecified) | inactive
2 | O=C(C(=O)c1ccccc1)c1ccccc1 | inactive
3 | C[N+](C)(C)CCOC(N)=O | inactive
4 | c1cnc2c(n1)CCCC2 | inactive
5 | COCCOC | inactive
6 | C/C=C(\C)C(=O)OCCC(C)CCC=C(C)C (stereo unspecified) | inactive
7 | CC(=N\O)/C(C)=N/O | inactive
8 | CC(C)CCCCCOC(=O)CCCCC(=O)OCCCCCC(C)C | inactive
9 | O=C(CCCCCCCCC#CI)Oc1ccccc1 | inactive
10 | CCCCN(CCCC)CCCOC(=O)c1ccc(N)cc1 | inactive
11 | CC1=CC(=O)CC(C)(C)C1(O)/C=C/C(C)=C\C(=O)O (stereo unspecified) | inactive
12 | CCCC(=O)O[C@]1(C(=O)COC(=O)CC)CC[C@H]2[C@@H]3CCC4=CC(=O)CC[C@]4(C)[C@H]3[C@@H](O)C[C@@]21C | inactive
13 | Cc1ccccc1N1C(=O)c2cc(S(N)(=O)=O)c(Cl)cc2NC1C (stereo unspecified) | inactive
14 | Cc1ccc(Nc2nccc(N(C)c3ccc4c(C)n(C)nc4c3)n2)cc1S(N)(=O)=O | inactive
15 | Cc1cnc(C)c(C)n1 | inactive
16 | CC(C)(C)C(=O)O | inactive
17 | CCCCC(=O)O[C@]1(C(=O)CO)CC[C@H]2[C@@H]3CCC4=CC(=O)CC[C@]4(C)[C@H]3[C@@H](O)C[C@@]21C | inactive
18 | COC(=O)Nc1nc2ccc(C(=O)c3cccs3)cc2[nH]1 | inactive
19 | CC(C)c1nnc2ccc(-c3ocnc3-c3cc(F)ccc3F)cn12 | inactive
20 | C[N+]1(C)CCC(=C(c2ccccc2)c2ccccc2)CC1 | inactive
21 | CC(=O)[C@H]1CC[C@H]2[C@@H]3C[C@H](C)C4=CC(=O)CC[C@]4(C)[C@H]3[C@@H](O)C[C@]12C | inactive
